# A selection: hits, their analogues and other compounds. The true share with any hit is near 2.5%.
# D2 PAM-1 = Beta-Arrestin HTS for Positive Allosteric Modulators of the Human D2 Dopamine Receptor: Potentiators; D(2) dopamine receptor (Homo sapiens), P14416; DiscoveRx D2 beta-arrestin cells, luminescence, 90 min; 100% = 57 uM dopamine signal; potentiation, % (test concentration not listed); 360,000 compounds, 0.23% hits; in the data active = potentiation above about 50%; inconclusive = mostly about 30% to 49%
# Target sequence (P14416 whole entry, looked up): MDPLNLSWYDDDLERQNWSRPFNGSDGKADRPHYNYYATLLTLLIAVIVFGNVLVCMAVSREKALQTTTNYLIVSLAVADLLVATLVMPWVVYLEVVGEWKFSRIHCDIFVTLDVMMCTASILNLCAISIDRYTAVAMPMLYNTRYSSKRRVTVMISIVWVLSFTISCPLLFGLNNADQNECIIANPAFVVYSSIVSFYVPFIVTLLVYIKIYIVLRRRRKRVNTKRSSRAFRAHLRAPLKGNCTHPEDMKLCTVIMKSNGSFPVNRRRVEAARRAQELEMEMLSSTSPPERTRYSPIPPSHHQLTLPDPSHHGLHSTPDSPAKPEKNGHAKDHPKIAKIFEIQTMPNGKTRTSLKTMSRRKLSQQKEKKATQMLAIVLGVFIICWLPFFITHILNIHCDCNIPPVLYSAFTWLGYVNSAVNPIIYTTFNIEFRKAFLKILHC
#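 PathHunter beta-arrestin assay in DiscoveRx D2 cells. Compounds were added with an EC20 of dopamine (50 nM final) for 90 min at 37 deg C. Luminescence was read 1 h after detection reagent, with 57 uM dopamine as the EC100 control.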
# D2 ag-1 = Beta-Arrestin HTS for Positive Allosteric Modulators of the Human D2 Dopamine Receptor: Agonists. D(2) dopamine receptor (Homo sapiens), P14416. DiscoveRx PathHunter D2 beta-arrestin, luminescence, 90 min; 100% = 57 uM dopamine signal. activation, % (concentration not given with the values). 360,000 compounds, 0.084% hits. AID 624465, 2012; in the data active = activation above about 40%; inconclusive = between about 15% and that limit
#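 DiscoveRx PathHunter D2 beta-arrestin cells (2,100/well) attached overnight, then compound-stimulated 90 min at 37 C in HBSS/10 mM HEPES/0.1% Tween-20 buffer; beta-galactosidase complementation read by luminescence after 1 h at ambient temperature. Dopamine 57 uM final (EC100) as control.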
# D2 PAM-2 = HTS Assay for Positive Allosteric Modulators of the Human D2 Dopamine Receptor: Primary Screen for Potentiators; D(2) dopamine receptor (Homo sapiens), P14416; HEK293 T-REx D2, calcium flux, EC20 dopamine potentiation; potentiation, % at 10 µM; 340,000 compounds, 0.34% hits;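 active = potentiation over 3 SD above the plate norm, cut at about 30% in these data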; also: 0% is about no effect
#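 Potentiation of an EC20 dopamine calcium response is measured in a force-coupled, tetracycline-inducible Hek293 Trex D2 line. Compound-only kinetic reads over 180 s flag agonists before dopamine addition.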
# D2 antagonist = HTS Assay for Allosteric Antagonists of the Human D2 Dopamine Receptor: Primary Screen for Antagonists; HEK293 TREx D2 cells, calcium flux, dopamine EC80; AID 485344, 2010; 340,000 compounds, 2% hits; inhibition, % at 10 µM; D(2) dopamine receptor (Homo sapiens), P14416; in the data active = inhibition above about 30%; inactive = below that, where a call was filed; also: 0% is about no effect
#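 HEK293 T-REx D2 cells, tet-induced, calcium dye no-wash. Cpd pintool add, 180 s kinetic, then EC80 DA, 180 s kinetic. Ca flux read.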
# Anesthetic bind = qHTS Assay for Identification of Novel General Anesthetics. apoferritin/1-aminoanthracene competitive binding, fluorescence. Potency, µM (highest dose often 77.5 µM), inactives show at the top dose activity change, negative = displacement, most hits filed as inhibitors. 350,000 compounds, 0.074% hits. AID 485281, 2010; active = well fitted inhibition curve with a large enough effect; inconclusive = small, poorly fitted or top-dose-only effect; inactive = no such curve, though single readings can be large or run the other way; also: potency is read from the fitted curve at half-maximal effect; % is scaled to controls: 0 for no effect and ±100 for the full control effect; nearly all actives have a fitted effect of over 20% in size
# Target sequence (P02791 2-175 limits assumed): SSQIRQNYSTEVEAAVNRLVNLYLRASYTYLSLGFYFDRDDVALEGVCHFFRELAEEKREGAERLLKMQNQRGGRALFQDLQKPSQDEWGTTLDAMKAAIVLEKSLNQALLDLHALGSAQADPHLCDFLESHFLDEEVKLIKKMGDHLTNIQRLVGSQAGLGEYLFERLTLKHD
#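 Horse-spleen apoferritin (10 uM) in 50% saturated 1-aminoanthracene in PBS was incubated 10 min at room temperature with compound. Fluorescence (ex 380, em 535 nm) was normalized to free and bound 1-AMA, with concentration-response fitted by a four-parameter Hill equation.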
# D2 ag-2 = HTS Assay for Allosteric Agonists of the Human D2 Dopamine Receptor: Primary Screen for Agonists; D(2) dopamine receptor (Homo sapiens), P14416; HEK293 T-REx D2 cells, calcium flux agonist mode; activation, % at 2 µM; 340,000 compounds, 0.53% hits; AID 485358, 2010;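 active = activation over 3 SD above normal in the single-dose calcium agonist read, cut at about 30% in these data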; also: 0% is about no effect
#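 Tetracycline-induced HEK293 Trex cells with D2 receptor force-coupled to calcium signaling, plated overnight at 30 C and loaded with no-wash calcium dye. Calcium flux read kinetically for 180 s after compound addition; responses flag agonists.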
# * = called active by the depositor; ? = inconclusive; . = not tested or not shown.
SMILES,D2 PAM-1,D2 ag-1,D2 PAM-2,D2 antagonist,Anesthetic bind,D2 ag-2
CC(C)[C@H](N)c1nnc(SCC(=O)c2ccc(Cl)cc2)o1,-8,0,11,0,?,0
CC(C)CC(C(=O)Nc1ccc2c(c1)OCCO2)N1C(=O)c2ccccc2C1=O (stereo unspecified),-7,7,-6,57*,-9%,-2
OC(c1ccccc1)C1CN(Cc2ccccc2)CCC1(O)c1ccccc1 (stereo unspecified),-34,-2,-15,-8,-1%,1
Cc1cc(C(=O)N2CCN(S(=O)(=O)c3ccccc3C#N)CC2)c(C)o1,-4,-4,20,23,.,0
CC(CCc1ccccc1)NC(=O)c1ccccc1C(=O)O (stereo unspecified),-7,1,-9,-5,-11%,30*
Cc1ccc2c(C)cc[n+](CCCS(=O)(=O)[O-])c2c1,-9,0,2,2,-2%,2
CCN1C(=O)c2ccccc2Sc2ccc(C(=O)NCCC(C)C)cc21,-21,-4,-26,44*,2%,0
Cc1ccc(C)c(NC(=O)CCN2C(=O)c3ccccc3C2=O)c1,5,0,-9,-7,-5%,18
O=S1(=O)NC(=NCc2ccccc2)c2ccccc21,5,-3,-7,30*,-4%,0
CCc1sc(Nc2cccc(Cl)c2)nc1-c1cc2cccc(OC)c2oc1=O,.,.,-2,.,3%,0
CCCNC(=O)C(Cc1cccc(Cl)c1)NC(=O)c1ccc(C#N)cc1 (stereo unspecified),-2,-9,18,10,.,0
Cc1cc(N2CCN(C)CC2)nc2ccc(NC(=S)NCCN3CCc4ccccc4C3)cc12,-20,0,-25,15,-6%,-1
CCn1c(SCC(=O)Nc2cc(C)on2)nc2sc(C)c(C)c2c1=O,.,.,-2,36*,-2%,1
C/C(N)=C(/C#N)C(=O)COC(=O)C1CCC(C(C)(C)C)CC1 (stereo unspecified),-9,5,-1,1,35µM*,0
Brc1cccc(-c2nnc3sc(CN4CCC5(CC4)OCCO5)cn23)c1,-13,3,13,-6,-8%,1
COc1cc(C2N(c3ccccc3)CCN2c2ccccc2)ccc1OC(C)=O,6,-4,15,-24,-6%,0
CCc1ccc(CNC(=O)c2ccc(CS(=O)(=O)Cc3cccc(C)c3)o2)cc1,.,.,.,.,-13%,0
CN(CCCN1c2ccccc2CCc2ccccc21)CC(=O)c1ccc(Cl)cc1,.,.,.,.,-18%,.
Cc1ccc(S(=O)(=O)Nc2ccc(O)c3cccnc23)cc1,?,10,31*,20,-2%,-1
NC(=O)c1ccc(N=Cc2c(O)ccc3ccccc23)cc1,0,-2,.,.,.,.
CCC(C)Nc1nc2c(C)cccn2c(=O)c1C=Nc1ccc(OC)cc1 (stereo unspecified),-5,-3,6,-7,-14%,-4
COc1cc(OC)cc(-c2nc3nc(C)c(CCC(=O)Nc4ccc(C)cc4C)c(C)n3n2)c1,.,.,-3,.,2%,1
O=C(CNS(=O)(=O)c1ccccc1)OCC(=O)c1ccc(F)cc1,-6,-4,36*,-16,0%,-2
COc1ccccc1C(=O)NCC(=O)N/N=C(\C)Cc1ccccc1,-8,-3,-1,30*,5%,0
COc1ccccc1/C=N\Nc1cn[nH]c(=O)c1Cl,-3,0,0,30*,3%,-2
SMILES,D2 PAM-1,D2 ag-1,D2 PAM-2,D2 antagonist,Anesthetic bind,D2 ag-2
CCOc1ccccc1CNc1ccc(O)cc1,-5,14,1,-2,?,0
CCCSc1nc2c(cnn2-c2ccccc2)c(=O)[nH]1,-5,-4,41*,3,15%,-1
CCOC(=O)CSc1nc2ccc(N)cc2s1,0,6,6,-10,?,0
CSCCC(NS(=O)(=O)c1ccc(Cl)c(Cl)c1)C(=O)O (stereo unspecified),-6,-4,-7,1,-6%,0
CCN1CCN(c2ccc(S(=O)(=O)N3CCCCC3)cc2NC(=O)c2ccc([N+](=O)[O-])s2)CC1,74*,?,1,10,.,1
O=C(c1cc2nc(-c3cccs3)cc(C(F)(F)F)n2n1)N1CCCc2ccccc21,-18,-2,-3,31*,?,0
O=C1CN(O)C=C2N=c3ccccc3=C2N1c1ccc([N+](=O)[O-])cc1,103*,0,16,24,-3%,1
O=C(CCNS(=O)(=O)c1cccc2nonc12)NC1CCCCC1,-6,-1,-5,31*,-12%,0
CCc1cc(-c2[nH]ncc2-c2ccc(OC)cc2)c(O)cc1O,4,1,-1,-32,-6%,0
O=C(O)c1cc(Br)ccn1,-10,-1,0,0,-3%,0
COc1ccnc(Oc2cccc(C(F)(F)F)c2)c1C(=O)N/C=N/OCc1ccccc1F,0,6,-8,9,?,0
CC(C)N1C(=O)c2ccccc2C1C(=O)NC1CCCCCC1 (stereo unspecified),5,-2,31*,-12,0%,-2
Cc1ccc(NC(=O)/C=C/c2cccc(C(F)(F)F)c2)cc1,-9,-3,-21,69*,2%,1
N#CCCN(C(=O)COC(=O)c1cccc(S(=O)(=O)N2CCCC2)c1)c1ccc(F)cc1,-15,-1,-1,-4,-19%,1
Nc1c(N(CCC2=CCCCC2)C(=O)CCCOc2ccccc2)c(=O)[nH]c(=O)n1Cc1ccccc1,5,2,7,33*,.,1
Cc1ccc(CN2CCN(CC(=O)NC(C)CCc3ccccc3)C2=O)cc1 (stereo unspecified),0,-1,30*,-21,-16%,-1
Cc1ccc(CN2CC34C=CC(O3)C(C(=O)NCc3ccc5c(c3)OCO5)C4C2=O)cc1 (stereo unspecified),0,-2,.,.,-9%,.
O=[N+]([O-])c1ccc(-n2nnnc2-c2ccccc2)c([N+](=O)[O-])c1,86*,?,-11,-2,7%,1
Cc1cc(Br)ccc1NS(=O)(=O)c1c(C)[nH]c(=O)[nH]c1=O,-3,-4,0,1,-4%,0
O=C(Nc1ccc(F)c(F)c1)c1ccc(-n2cncn2)c([N+](=O)[O-])c1,2,14,-7,-27,.,0

# Screening data deposited in PubChem by National Center for Advancing Translational Sciences (NCATS).
